Test results published in PubChem BioAssay (NCI).
Compounds without any hit were thinned out: in the full panel of roughly 83,000, 20% have a hit.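 Single-concentration screen, 48 h exposure, 96-well plates. Endpoint: percent growth. Below 10 = active.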 Activity calls are given as the source filed them.

These compounds were tested on HT29 colon (assay: NCI-60 one-dose screen, 48 h (100 = growth as untreated, 0 = no growth, -100 = all killed)). Conditions: 10 µM unless noted.
Experimental: Growth inhibition of the HT29 human tumor cell line is measured as a screen for anti-cancer activity. Cells are grown in 96 well plates and exposed to the test compound for 48 hours. Compounds are tested at a single concentration, which is 10^-5 M for most compounds. The reported endpoint is percent growth (GI% or GIPRCNT), where numbers from 0 - 100% represent growth inhibition, and numbers from -100% - 0 represent cell death. For example, a value of 40 represents 60% growth inhibition. A value of 0 means no net growth occurred over the course of the experiment. A value of -40 indicates 40% of cells at the beginning of the experiment died by the end of the experiment. A value of -100 means all cells are dead at the end of the experiment.
NCI-60 Human Tumor Cell Lines Screen was performed using the standard one-dose NCI protocol, which is described in more detail at https://dtp.cancer.gov/discovery_development/nci-60/default.htm.
Compounds with GIPRCNT values below 10 were considered active. Activity score was based on GIPRCNT using the following formula: […]
Score is 0 for GIPRCNT values of 100 or above, 50 for GIPRCNT values of 0, and 100 for GIPRCNT values of -100.
`CN(C)c1cccc2c(S(=O)(=O)/N=C(\N)Nc3nc4ccccc4s3)cccc12` was tested, and the growth was 48.2% (inactive). With `Oc1ccc(Cl)cc1-c1cc(-c2ccc(F)cc2)n[nH]1` the growth was 98.7% (inactive). With `O=C1NC(=C(Cl)Cl)/C(=N/S(=O)(=O)N2CCC(C3(C(F)(F)F)N=N3)CC2)N1` the growth was -10.2% (active). `Cc1ccc(S(=O)(=O)NCCCNc2cc(-c3cn(C(C)(C)C)nc3-c3cccc(O)c3)ccn2)cc1` was tested, and the growth was 12.8% (inactive). In the case of `CCCCCCCC/C=C/CCCCCCCC1=NC(C)(C)CN1C(C)(C)CO`, the growth is reported as -57.8% (active). For `N/C(=N\C(N)=N\c1nc2ccccc2s1)c1cccc(Br)c1`, the growth was 104% (inactive). With `O=C(Nc1ccncc1)C(=O)c1cn(S(=O)(=O)c2ccc(Br)cc2)c2ccccc12` the growth was 11.6% (inactive). For `Brc1cccc(-c2cc(-c3ccc4nccnc4c3)[nH]n2)c1`, the growth was 5.66% [25 µM] (active). With `CCCCN(CCCC)C(=O)CC` the growth was 110% (inactive). With `Cc1[nH]c2ccc(F)cc2c1CCNC(=O)C1CCN(C(=O)c2ccccc2)C1` (stereo not given) the growth was 101% [25 µM] (inactive). With `N[C@H]1CN(C(=O)c2cc3cc(Br)c(F)c(F)c3[nH]2)C[C@@H]1O` the growth was 103% (inactive). With `Cn1ccc(=O)c(S(N)(=O)=O)c1` the growth was 107% (inactive). With `O=C(c1c[nH]c(=O)c(-c2ccccc2)c1)c1ccccc1O` the growth was 101% (inactive). With `O=C(Nc1ccc(NCCN2CCOCC2)nc1)c1ccc([N+](=O)[O-])cc1` the growth was 101% (inactive). For `c1cc(C2=N[C@@H]3c4ccccc4C[C@@H]3O2)nc(C2=N[C@@H]3c4ccccc4C[C@@H]3O2)c1`, the growth was 105% (inactive). `COC(=O)c1nc(-c2ccccc2)oc1S(=O)(=O)N1CCN(c2cccc(Cl)c2)CC1` was tested, and the growth was 50.8% (inactive). In the case of `CCOC(=O)c1ccc2c(c1)c1c(C)c3cccnc3c(C)c1n2C`, the growth is reported as 47.4% (inactive). `C=C1CCC2C3(C)COC(C)(C)OC3CCC2(C)C1C/C=C1/C(=O)OCC1Oc1ccccc1OC` (stereo not given) was tested, and the growth was 56.4% (inactive). In the case of `COc1cc(C(=O)/C=C/c2ccc3nc(-c4cc(F)cc(F)c4)sc3c2)cc(OC)c1OC`, the growth is reported as 95.9% (inactive). With `CC(C)(C)n1cc(-c2ccnc(NCCNS(=O)(=O)c3ccc(F)cc3)c2)c(-c2cccc(O)c2)n1` the growth was 15.8% (inactive). With `O=C(Nc1cccc(-n2cc(-c3ccncc3)c(-c3ccc(Cl)c(O)c3)n2)c1)c1ccccc1` the growth was 53.5% (inactive). `COc1cc(/C=C/C(=O)c2c(C)nc3ccccc3c2C)ccc1OCCCCOc1cc2c(cc1OC)C(=O)N1CCC[C@H]1C=N2` was tested, and the growth was -73.3% (active). For `CN(CCCCCl)P(=O)(OCc1ccc([N+](=O)[O-])o1)C(F)(F)C[C@H](NC(=O)CNC(=O)c1ccc(N=[N+]=[N-])cc1)C(=O)NCCc1ccc(O)cc1` (stereo not given in full), the growth was 86.3% (inactive). For `O=[N+]([O-])c1cc(Cl)c2[nH]c3c(Cl)cc([N+](=O)[O-])cc3c2c1`, the growth was -38.3% (active). In the case of `COc1ccc(-c2cc3c(OC)c(OC)c(OC)cc3oc2=O)cc1`, the growth is reported as 12% (inactive). In the case of `Cc1nn(-c2ccc([N+](=O)[O-])cc2)c2ncnc(NCCc3ccccc3)c12`, the growth is reported as 103% (inactive). In the case of `S=c1[nH]nc(-c2cc3ccc2CCc2ccc(cc2)CC3)n1-c1ccccc1`, the growth is reported as 90.8% (inactive). `COc1cccc(/C=C2\Oc3cc(OCCCN4CCCC4)ccc3C2=O)c1` was tested, and the growth was 17.8% (inactive). `NC1N=C(SCC(=O)N2CCN(c3cc4c(cc3F)c(=O)c(C(=O)O)cn4C3CC3)CC2)NC(=O)/C1=C/c1ccc(Cl)cc1` (stereo not given) was tested, and the growth was 111% (inactive). With `COc1ccc(OC)c(/C=C2\Oc3cc(OCCCN4CCCC4)ccc3C2=O)c1` the growth was 10.3% (inactive). In the case of `CN(C)CCOC(=O)Nc1ccccc1Cl`, the growth is reported as 110% (inactive). With `O=S(=O)(NCCNc1nccc(-c2c(-c3ccc(O)cc3)nc3sccn23)n1)c1cccc2ccccc12` the growth was 102% (inactive). For `Cc1cc(N/N=C/c2nc(-c3ccc(Br)cc3)oc2C)c2cc(Cl)ccc2n1`, the growth was 13.5% (inactive). For `Cc1nc2cncc(C#Cc3cncc(C(=O)Nc4ccc(CN5CCN(C)CC5)c(C(F)(F)F)c4)c3)c2nc1C`, the growth was 3.88% (active). For `CC(NNC(C)c1ccccc1)c1ccccc1` (stereo not given), the growth was 95.2% (inactive). `COc1ccc(-c2[nH]nc(N)c2-c2cc(OC)c3c(c2)OCO3)cc1` was tested, and the growth was 26% (inactive). For `Cc1cc(C2(c3cc(C)c(O)cc3C)OS(=O)(=O)c3ccccc32)c(C)cc1O`, the growth was 92.9% (inactive). With `N=C(N)c1ccc(-c2ccc(-c3ccc4ccccc4c3)s2)cc1` the growth was -42% (active). For `CC(C)C1=CC2=C(C=O)C[C@@H]3[C@](C)(CCC[C@@]3(C)C(=O)OCC#CCN3CCCC3)[C@H]2CC1`, the growth was 18.5% (inactive). `COc1ccc(-c2nc(N3CCCC3=O)sc2Br)cc1OC` was tested, and the growth was 82.7% (inactive).
